# Assay results: PubChem BioAssay AID588497 (NMMLSC, 2011)
# The whole screen tested about 360,000 compounds, of which about 780 (0.22%) were called active. Not shown: some 4% with an inconclusive outcome. For the sample, actives were picked, then their nearest neighbours and some compounds at random. Unmarked numbers belong to inactive results. No stated cut-off is given here; in the data, active means inhibition above about 35% (passing the limit was not always enough); inconclusive means no clear call, values can overlap the other calls.
# System: Botulinum neurotoxin type F light chain protease (Clostridium botulinum)
# Experiment: BoNT/F light chain protease inhibitors, primary screen, biochemical, flow cytometry, MLPCN library (AID 588497); further: plate controls were buffer without enzyme for full effect and enzyme alone for no effect
# Conditions: Multiplex microsphere protease cleavage assay, at 10 µM, hits give high values
row,Compound,inhibition
1,CCCn1nnc2sc3c(c2c1=O)CCC(C)C3 (stereo not drawn),-1.8%
2,C=CCN(CC=C)S(=O)(=O)c1ccc(C(=O)Nc2nc3c(s2)CCc2ccccc2-3)cc1,-8.2%
3,Cc1ccc(CNC(=O)C2CCCN2C(=O)NCc2ccccc2)cc1 (stereo not drawn),5.7%
4,CC(C)Cc1ccc(-c2cc3nc(NCc4cccc(Cl)c4)ccn3n2)cc1,-1.6%
5,CC1(Oc2ccccc2-c2ccno2)CCN(Cc2ccc(-c3ccccc3)o2)C1 (stereo not drawn),-11.5%
6,Cc1c(NC(=O)c2coc(=O)c(Br)c2)c(=O)n(-c2ccccc2)n1C,0.1%
7,CCOCCn1c(-c2ccccc2)nc2ccccc21,65.4% (active)
8,O=C(CN1CCN(c2ccccc2O)CC1)NC(=O)NCc1ccccc1,69.8% (active)
9,Cc1cc(O)c(Sc2ccccc2)c(=O)o1,-0.7%
10,CCCCCc1c(C)nc(N2CCN(Cc3ccc4c(c3)OCO4)CC2)[nH]c1=O,39.2% (active)
11,CC(=O)Nc1cncc(-c2ccccc2CO)n1,-2.7%
12,Cc1cc(=O)oc2c3c(cc(OCC(=O)NCC(O)c4ccccc4)c12)OC(C)(C)CC3 (stereo not drawn),-2%
13,COc1ccccc1NC(=O)C1CCCN(c2cc(C)nc3ncnn23)C1 (stereo not drawn),4.8%
14,CCOc1ccc(/C=C(/C#N)c2nnc(N3CCOCC3)n2-c2ccccc2)cc1OC,-9.5%
15,CC12CCC(=O)C=C1CCC1C2C(O)CC2(C)C1CCC2(O)C(O)CO (stereo not drawn),-2.7%
16,COc1cc(/C=C/C(=O)N2c3ccccc3Sc3ccc(C(F)(F)F)cc32)cc(OC)c1OC,-24.7%
17,CC(=O)Nc1cccc(-c2cc(NC=O)c3ncc(-c4ccc(F)c(Cl)c4)n3c2)c1,-9.5%
18,CCCCN(C=O)c1c(CC)nc2c(OCCC3CCCCC3)cccn12,-1.8%
19,COC(=O)[C@]12CCCCC=C1N(CCC1=CCCCC1)C(=O)[C@H](CC(=O)NCC1CCCCC1)C2,5.5%
20,C/C(=N\NC(=O)c1ccccc1F)c1ccccn1,-0.7%

row,Compound,inhibition
1,NC(c1csc(NC(=O)Nc2cccc(C(F)(F)F)c2)n1)C1CCCCC1 (stereo not drawn),-35.6%
2,CC1(C(=O)NCc2cccc3ccccc23)CCN1Cc1ccc(-c2ccccc2)o1 (stereo not drawn),-9.6%
3,Nc1nc2c(Br)ccc(Br)c2cc1C(=O)NCCc1ccccc1,-1%
4,CCOc1ccc(NC(=O)CC(Cc2ccc(Cl)cc2)C(=O)O)cc1 (stereo not drawn),42.9% (active)
5,O=C(COC(=O)c1ccccc1)Nc1ccc(Cl)cc1C(=O)c1ccccc1,-15.4%
6,C=CCOCCN(C)C1=NS(=O)(=O)c2ccccc21,-7.4%
7,COc1ccc(-c2cc(NC=O)c3ncc(-c4cc(OC)c(OC)c(OC)c4)n3c2)c(OC)c1,-7.7%
8,FC(F)(F)Oc1ccccc1C(c1nnnn1C1CCCCC1)N1CCN(C/C=C/c2ccccc2)CC1 (stereo not drawn),-16.7%
9,COc1ccc(-c2cc(NC(C)=O)c3ncc(-c4cc(OC)c(OC)c(OC)c4)n3c2)cn1,2.1%
10,CCCCOCCCNC(=O)C[C@@H]1C[C@@]2(C(=O)OC)CCCCC=C2N(CCC2=CCCCC2)C1=O,7.8%
11,C=C1C(=O)[C@]23C[C@H]1CCC2[C@@]1(C)C(C[C@@H]3O)[C@](C)(C(=O)O)CC[C@@H]1O (stereo partly drawn),6.7%
12,COc1ccc(CC(N)c2csc(NC(=O)Nc3ccc(C(C)C)cc3)n2)cc1 (stereo not drawn),-11.1%
13,CCN1CCN(C(C(=O)NC2CCCC2)c2cc3c(cc2[N+](=O)[O-])OCO3)CC1 (stereo not drawn),35.9% (active)
14,O=C1/C(=C/c2ccc(F)cc2)SC(=S)N1NS(=O)(=O)c1ccccc1,0.7%
15,Nc1ccccc1Sc1cc(Cl)nnc1Cl,82.9% (active)
16,CCn1cc(C(=O)N2CCN(C3CCCCC3)CC2)c2cc(OC)c(OC)cc2c1=O,35% (active)
17,CN(C(=O)C1CCOC1)c1nnc(-c2cccnc2)s1 (stereo not drawn),6.9%
18,CCc1c(C)nc(N2CCN(Cc3ccccc3)CC2)[nH]c1=O,6.6%
19,O=C(NCCc1c[nH]c2ccccc12)C1CCN(Cc2ccc(Br)cc2)CC1,-27.7%
20,COc1ccc(Cl)cc1-c1cc(C(=O)Nc2cc(OC)c(OC)c(OC)c2)[nH]n1,-0.6%

row,Compound,inhibition
1,Cc1cc(C)c(S(=O)(=O)NN=C2c3ccccc3[C@H]3Cc4csc[n+]4[C@@H]23)c(C)c1,-7.5%
2,CC1(C)CC(=O)C=C(N2CCOCC2)C1,-0.6%
3,O=C(Cc1ccccc1[N+](=O)[O-])N1CCN(Cc2ccc3c(c2)OCO3)CC1,-12.3%
4,CN1CCN(c2ccc(NC(=O)c3ccc4c(c3)[nH]c(=O)n4Cc3ccc(F)cc3)cc2)CC1,-37.9%
5,COc1ccc(CC(N)c2csc(NC(=O)NC(c3ccccc3)c3ccccc3)n2)cc1 (stereo not drawn),-27.6%
6,COC(=O)[C@@]1(Sc2ccc(C)cc2)CC(=O)N(c2cccc(SC)c2)[C@@H]1c1ccccc1,4.9%
7,Cc1cccc(OCC(=O)Nc2ccc(NC(=O)c3ccco3)c(C)c2)c1,17.3%
8,Cc1ccc(NC(=O)c2ccco2)cc1,-6%
9,CC1(C(=O)NCc2ccc(F)c(F)c2)Cc2c(-c3ccc4c(c3)OCO4)ccnc2O1 (stereo not drawn),-7.8%
10,CCOC(=O)C(C)n1cnc2c(nnn2-c2cccc(OC)c2)c1=O (stereo not drawn),18.5%
11,CCCCCc1c(-c2cccc(Br)c2)ncn1CCc1ccccc1OC,-6.3%
12,Cc1cc(-n2nc(C)cc2C)n2ncc(-c3ccccc3)c2n1,5.4%
13,CC1=C(C(=O)N(C(C)C)C(C)C)CC(CC(=O)NCC2CCCCC2)C(=O)N1Cc1ccccc1 (stereo not drawn),-6.1%
14,Cc1ccc2nc(-c3ccccc3)c(CC3CCCCC3)n2c1,-7.4%
15,Clc1nc(NC2CCCC2)nc(N2CCOCC2)n1,53.9% (active)
16,CC(C)Cc1nnc(NC(=O)CCNC(=O)c2ccccc2Cl)s1,-5.1%
17,Cc1cc(Br)cn2c(Cc3cccc(F)c3)c(-c3cccc(Br)c3)nc12,5.5%
18,CC(=O)Nc1cc(-c2ccc(N3CCN(C)CC3)cc2)cn2c(-c3ccc(F)cc3)cnc12,-13.3%
